Data as given in PubChem BioAssay (NCI).
About 83,000 compounds went through this panel and 20% of them were active in at least one assay; those are over-represented in the sample as a whole.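 For each line, cells grew in 96-well plates with the test compound present at a single concentration for 48 hours.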 A number with no mark means an inactive call. Calls of active or inactive are those of the source.

system: OVCAR-4 ovarian; assay: NCI-60 one-dose screen, 48 h (100 = growth as untreated, 0 = no growth, -100 = all killed); details: 10 µM unless noted
Procedure: Growth inhibition of the OVCAR-4 human tumor cell line is measured as a screen for anti-cancer activity. Cells are grown in 96 well plates and exposed to the test compound for 48 hours. Compounds are tested at a single concentration, which is 10^-5 M for most compounds. The reported endpoint is percent growth (GI% or GIPRCNT), where numbers from 0 - 100% represent growth inhibition, and numbers from -100% - 0 represent cell death. For example, a value of 40 represents 60% growth inhibition. A value of 0 means no net growth occurred over the course of the experiment. A value of -40 indicates 40% of cells at the beginning of the experiment died by the end of the experiment. A value of -100 means all cells are dead at the end of the experiment.
NCI-60 Human Tumor Cell Lines Screen was performed using the standard one-dose NCI protocol, which is described in more detail at https://dtp.cancer.gov/discovery_development/nci-60/default.htm.
Compounds with GIPRCNT values below 10 were considered active. Activity score was based on GIPRCNT using the following formula: […]
Score is 0 for GIPRCNT values of 100 or above, 50 for GIPRCNT values of 0, and 100 for GIPRCNT values of -100.

SMILES	growth
Oc1cc(/C=C/c2nc(N3CCOCC3)c3cc(Cl)c(Cl)cc3n2)cc(O)c1O	110%
C/C(=N\Nc1cc(C)c2cc(C)ccc2n1)c1ccccn1	-83.1% (active)
CC1(C)CC[C@]2(C(=O)Nc3ccccn3)CC[C@]3(C)C(=CC[C@@H]4[C@@]5(C)C/C(=C/c6ccncc6)C(=O)C(C)(C)[C@@H]5CC[C@]43C)[C@@H]2C1	17.1%
C=C(C)[C@@H]1CC[C@]2(C(=O)N3CCCNCC3)CC[C@]3(C)[C@H](CC[C@@H]4[C@@]5(C)CCC(=O)C(C)(C)[C@@H]5CC[C@]43C)[C@@H]12	92.3%
O=S(=O)(NCCNc1cc(-c2cn(-c3ccccc3)nc2-c2cccc(O)c2)ccn1)c1cccc(F)c1	39.4%
CCCC1CCCCN1C(=O)OCC(C)C (stereo not given)	113%
Cc1ccc(C)c2c1CCC2C(C)C (stereo not given)	100%
CN1CCN(CC#CCn2c3c(c4ccccc42)C[C@]2(C)[C@H]4CC[C@@H]5[C@H]6[C@H]7OC(=O)[C@@]6(CCC7(C)C)CC[C@@]5(C)[C@]4(C)CC[C@H]2C3(C)C)CC1	74.1%
COc1cc(NC(C)CN(CC(C)C)C(C)C)c2ncccc2c1 (stereo not given)	40.2%
c1ccc(-c2nc(Nc3ccc(-c4nc5ccccc5[nH]4)cc3)nc(N3CCOCC3)n2)cc1	-47.2% (active)
COC(=O)[C@]12CC[C@@H](C(C)=O)[C@@H]1[C@H]1CC[C@@H]3[C@@]4(C)C/C(=C/c5cccnc5)C(=O)C(C)(C)[C@@H]4CC[C@@]3(C)[C@]1(C)CC2	26.7%
N=C(N)c1ccc(S(N)(=O)=O)cc1	102%
NC1(N)C=CC2=C(C=C1)C1(N)C3=C(C=CC(N)(N)C=C3)N2C2(N)C3=C(C=CC(N)(N)C=C3)N1C1=C2C=CC(N)(N)C=C1	90.7%
O=C(Nc1ccc(/C=C2\SC(=O)N(Cc3ccc(OC(F)(F)F)cc3)C2=O)cc1)c1ccc(Cl)c([N+](=O)[O-])c1	31.4%
Cc1cc(C)n(Cc2cc(C(C)(C)C)cc(C(C)(C)C)c2)c(=O)c1C#N	90.4%
CC(C)=CCC[C@](C)(O)[C@H]1CC[C@]2(C)[C@@H]1CC[C@@H]1[C@@]3(C)C/C(=C/c4ccc(Br)cc4)C(=O)C(C)(C)[C@@H]3CC[C@]12C	78.5%
CCOC(=O)c1ccc2c(c1)[n+](=O)c(C(=O)C1CCCS1)c(C(F)(F)F)n2[O-] (stereo not given)	-83.3% (active)
O=[N+]([O-])c1cc(S(=O)(=O)c2ccc(F)c([N+](=O)[O-])c2)ccc1F	112%
C[C@@H](C(=O)O)c1ccc2c3cc(Cl)ccc3n(Cc3cc(=O)oc4ccc(Cl)cc34)c2c1	98.9%
N#Cc1cnc2cc(OC[C@@H](O)CO)c(NC(=O)CC3CSSC3)cc2c1Nc1ccc(OCc2cccc(F)c2)c(Cl)c1	-64.4% (active)

SMILES	growth
CN(C)c1ccc(N=C2C=CC(=O)C=C2)cc1	70.4%
C=C(C)[C@@H]1CC[C@]2(C)CC[C@]3(C)[C@H](CC[C@@H]4[C@@]5(C)CCCNC(C)(C)[C@@H]5CC[C@]43C)[C@@H]12	94.5%
NC(=O)NCC1CCCCC1	102%
COc1cc2c(cc1-c1c(C)noc1C)ncc1nc(C3CC3)n([C@H](C)COC(F)F)c12	58.7%
COC(=O)CCCCCn1c2ccccc2c2c3c(c4c5ccccc5[nH]c4c21)C(=O)N(O)C3=O	57.5%
Fc1ccc(NCc2nnc(-c3ccc(Cl)cc3)o2)cc1	69.2%
COc1cnc2c(c1)C(=O)c1c-2n(CCCNC(C)C)c(=O)c2cc([N+](=O)[O-])ccc12	-68.9% (active)
CC(=O)Cc1nsc(NC(=O)c2ccoc2COc2ccccc2)n1	103%
Fc1ccc(Nc2ccc3c(OCCCN4CCOCC4)cccc3n2)cc1F	79%
CC1(C)NC2=C(C(Nc3cccnc3)N1)C(c1ccc([N+](=O)[O-])cc1)C(C(=O)c1ccc(N=[N+]=[N-])cc1)O2 (stereo not given)	117%
C=C1C(=O)O[C@H]2[C@H]1CC/C(COC(=O)N[C@H](Cc1c[nH]c3ccccc13)C(=O)OC)=C\CC[C@@]1(C)O[C@@H]21	61.4%
COc1cnc2c(c1)C(=O)c1c-2n(CCCNC2=NCCS2)c(=O)c2cc([N+](=O)[O-])ccc12	-71.9% (active)
COc1cc(OC)c2c(c1)c1nc3cc(C)c(C)cc3nc1n2CCN(C)C	87.8%
CC1(C)C(=O)/C(=C\c2ccco2)C[C@]2(C)[C@H]3CC[C@@H]4[C@@H](C(=O)/C=C/c5ccco5)CC[C@@]4(C)[C@]3(C)CC[C@@H]12	83.6%
Fc1ccc2c(c1)c(-c1nc(-c3c[nH]c4ncccc34)cs1)cn2CCCN1CCCCC1	70.6%
CC(=O)O[C@@H]1CCN2C(=O)N(C)c3ccccc3[C@@H]2C1	107%
NS(=O)(=O)c1ccc(CCNC(=O)/C=C/c2ccc(Cl)cc2)cc1	87.1%
C=C(C)[C@@H]1CC[C@]2(C)[C@H](CC[C@@H]3[C@H]4[C@H]5OC[C@@]4(CCC5(C)C)CC[C@]32C)[C@@]1(C)CCCN	70.2%
CC(=O)OC(C)COc1ccc(-c2ccccc2)cc1 (stereo not given)	106%
CC(=O)n1c(/C(C#N)=C/c2ccc(N(C)C)cc2)cc2ccccc21	76.8%
